# Where “and” joins values, the source holds several entries; their conditions need not be identical. Equal entries are not always repeated. A number with no mark means an inactive call. Inconclusive results are not listed. Where a call stands in place of a potency, no number is given. The source holds several records for some structures; these can differ, active in one and inactive in another. Calls of active or inactive are those of the source. Unless noted, calls come from the whole dose curve; as a rule, active = well fitted curve in the direction sought with a large enough effect in the repeat runs; inconclusive = weak or mixed curves; inactive = no such curve, though single readings can be large; an effect the other way counts as inactive or inconclusive.
# Experiments:
# [1] = qHTS assay to identify small molecule agonists of the sonic hedgehog signaling (Shh) pathway (AID 1259368; calls by dose curve;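 note: NIH/3T3-derived 3T3Gli1-Luc cells carrying a stable Gli1-driven firefly luciferase reporter; series mostly up to about 92 µM; nearly all actives have a fitted effect of over 15% in size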)
# Procedure, shortened: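 Cells of a mouse NIH/3T3 clone stably expressing luciferase under the Gli1 transcriptional response element are exposed to test chemicals for 24 hr at 37 C. Pathway activation is detected as a rise in luminescence.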
# [2] = qHTS assay to identify small molecule antagonists of the sonic hedgehog signaling (Shh) pathway (AID 1259369; calls by dose curve; note: nearly all actives have a fitted effect of over 45% in size; note: potency is the fitted concentration of half-maximal effect)
# Procedure, shortened: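 Cells are plated and held 4hr at 37 C, compounds (DMSO) are pinned in, conditioned medium is added to stimulate the pathway, and after 24hr luciferase reagent is added for 30min before luminescence is read.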
# [3] = qHTS assay to identify small molecule agonists of the androgen receptor (AR) signaling pathway in the presence of an antagonist - cell viability counter screen (AID 1259379);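 note: MDA-kb2 human breast cancer cells carrying an MMTV luciferase reporter; series mostly up to about 92 µM; nearly all actives have a fitted effect of over 25% in size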
# Procedure, shortened: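 Cytotoxicity is assessed by CellTiter-Fluor in MDA-kb2 cells carrying an MMTV-driven luciferase reporter. Cells receive 3.0uM nilutamide plus compounds at 15 concentrations and incubate 16 hr at 37C without CO2 before fluorescence reading.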
# [4] = qHTS assay to identify small molecule agonists of the estrogen receptor beta (ER-beta) signaling pathway - cell viability counter screen (AID 1259380); note: nearly all actives have a fitted effect of over 30% in size; note: potency is the fitted concentration of half-maximal effect
# Procedure, shortened: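 Cytotoxicity is measured in parallel with the reporter screen: after 16 hr compound exposure at 37C and a 2 hr LiveBLAzer step, CellTiter-Glo is added to the same ER-beta-UAS-bla HEK293T wells and luminescence read after 30 min.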
# [5] = qHTS assay to identify small molecule antagonists of the estrogen receptor beta (ER-beta) signaling pathway - cell viability counter screen (AID 1259382); note: series mostly up to about 92 µM; nearly all actives have a fitted effect of over 55% in size
# Procedure, shortened: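 Cytotoxicity counter screen multiplexed with the beta-lactamase antagonist assay: GripTite HEK293T ER-beta-bla cells were treated 16 hr with test chemicals in the presence of 1nM 17-beta-estradiol, and viability was measured by CellTiter-Glo.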
# [6] = qHTS assay to identify small molecule agonists or antagonists of the thyroid stimulating hormone receptor (TSHR) signaling pathway - wild type cell line counter screen (AID 1259384; calls by dose curve)
# Procedure, shortened: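 Wild-type Hek293 cells, 800/well, 18 h at 37C, then compound with Ro20-1724 for 30 min RT. cAMP by HTRF (cAMP-d2/anti-cAMP cryptate), 1 h RT, fluorescence read. 15 concentrations, triplicates.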
# [7] = target: Thyrotropin receptor (Homo sapiens) (UniProt P16473); assay: qHTS assay to identify small molecule antagonists of the thyroid stimulating hormone receptor (TSHR) signaling pathway (AID 1259385; calls by dose curve; note: nearly all actives have a fitted effect of over 20% in size)
# Procedure, shortened: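 TSHR-HEK293 cells (800/well) plated 18 h, then compounds with Ro20-1724 and TSH at 1.5 ng/mL final, 30 min at room temperature. cAMP quantified by HTRF (cAMP-d2/anti-cAMP-cryptate, 1 h); 15 concentrations in triplicate.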
# [8] = qHTS assay to identify small molecule agonists of the estrogen receptor alpha (ER-alpha) signaling pathway in the presence of an antagonist - cell viability counter screen (AID 1259386);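 note: cells exposed to compounds for 22 h at 37 °C before the viability read; nearly all actives have a fitted effect of over 30% in size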; note: potency is the fitted concentration of half-maximal effect
# Procedure, shortened: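 Cytotoxicity was measured in parallel with the ERE-luciferase agonist screen, in the same wells. The cells were VM7Luc4E2, which endogenously express ER-alpha, and treatment was with compounds plus 10.0nM ICI-182,780 for 22hr.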
# [9] = target: Progesterone receptor (Homo sapiens) (UniProt P06401); assay: qHTS assay to identify small molecule agonists of the progesterone receptor (PR) signaling pathway (AID 1346784; calls by dose curve; note: nearly all actives have a fitted effect of over 30% in size)
# Procedure, shortened: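 HEK 293T PR-UAS-bla reporter cells, 2% charcoal-stripped FBS; 6 hr settle at 37C/5% CO2, compound (DMSO) 16 hr, LiveBLAzer B/G FRET substrate 2 hr RT, fluorescence intensity read.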
# [10] = qHTS assay to identify small molecule antagonists of the progesterone receptor (PR) signaling pathway - cell viability counter screen (AID 1346798); note: series mostly up to about 92 µM; nearly all actives have a fitted effect of over 50% in size
# Procedure, shortened: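 Luminescence readout (CellTiter-Glo, 30 min, RT) of viability in PR-UAS-bla HEK293T cells exposed to compound and R5020 agonist for 16 hr at 37C, 5% CO2; run in the same wells as the beta-lactamase reporter read.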
# [11] = qHTS assay to identify small molecule agonists of the progesterone receptor (PR) signaling pathway - cell viability counter screen (AID 1346799; calls by dose curve; note: nearly all actives have a fitted effect of over 45% in size)
# Procedure, shortened: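 HEK293T PR-UAS-bla, 3,000 cells/well, 2% charcoal-stripped FBS; 6 h settle, compound 16 h at 37C/5% CO2; LiveBLAzer 2 h RT, then CellTiter-Glo 30 min RT, luminescence read.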
# [12] = qHTS assay to identify small molecule antagonists of the TGF-beta/Smad signaling pathway - cell viability counter screen (AID 1346824); note: nearly all actives have a fitted effect of over 50% in size
# Procedure, shortened: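 SBE-bla HEK 293T cells, incubated overnight, then compound plus 0.25 ng/mL TGF-beta1 (stock added) for 5 hr at 37 C. Viability was read in the same wells by CellTiter-Glo luminescence after 30 min at room temperature.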
# [13] = qHTS assay to identify small molecule agonists of the TGF-beta/Smad signaling pathway - cell viability counter screen (AID 1346829); note: top concentration of the series differs between compounds; nearly all actives have a fitted effect of over 45% in size
# Procedure, shortened: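 HEK 293T SBE-bla line, 5 hr compound exposure at 37 C, multiplexed CellTiter-Glo viability read by luminescence.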
# [14] = target: Thyrotropin-releasing hormone receptor (Homo sapiens) (UniProt P34981); assay: qHTS assay to identify small molecule antagonists of the thyrotropin-releasing hormone receptor (TRHR) signaling pathway (AID 1346877; active = well fitted inhibition curve with a large enough effect in the repeat runs, not every such curve was filed as active; note: potency is the fitted concentration of half-maximal effect; for activity, negative = inhibition: series mostly up to about 51 µM)
# Procedure, shortened: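 Antagonism is measured as suppression of the calcium response to 1 nM TRH in TRHR-HEK293 cells that have been dye-loaded for 2 h at 37 °C after overnight plating. Each compound is tested at 15 concentrations in triplicate.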
# [15] = target: Estrogen receptor (Homo sapiens) (UniProt P03372); assay: qHTS assay to identify small molecule agonists of the estrogen receptor alpha (ER-alpha) signaling pathway in the presence of an antagonist (AID 1259383; calls by dose curve; note: nearly all actives have a fitted effect of over 15% in size; note: potency is the fitted concentration of half-maximal effect; for activation: top concentration of the series differs between compounds)
# Procedure, shortened: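 Agonist-mode confirmation in the presence of the ER antagonist ICI-182,780 at 10.0nM final. Breast-derived VM7Luc4E2 reporter cells were exposed to compounds for 22hr, and ERE-driven luciferase was quantified by luminescence.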
# [16] = target: Progesterone receptor (Homo sapiens) (UniProt P06401); assay: qHTS assay to identify small molecule antagonists of the progesterone receptor (PR) signaling pathway (AID 1346795; active = well fitted inhibition curve with a large enough effect in the signal ratio in the repeat runs, not every such curve was filed as active; the % refers to the signal ratio; note: potency is the fitted concentration of half-maximal effect)
# Procedure, shortened: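 Beta-lactamase reporter, HEK293T PR-UAS-bla line; 2% charcoal-stripped FBS; 6 hr pre-incubation, 37C/5% CO2. Compound + R5020 1 nM final, 16 hr. LiveBLAzer B/G FRET substrate, 2 hr RT; fluorescence intensity read.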
# [17] = qHTS assay to identify small molecule agonists of the TGF-beta/Smad signaling pathway (AID 1346859; active = well fitted activation curve with a large enough effect in the signal ratio in the repeat runs, not every such curve was filed as active; the % refers to the signal ratio; note: series mostly up to about 77 µM)
# Procedure, shortened: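 Read-out: fluorescence at 460 and 530 nm (405 nm excitation) after a 2 hr room-temperature incubation with beta-lactamase FRET substrate. SBE-bla HEK 293T cells had been treated with test compounds for 5 hr at 37 C.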
# [18] = target: Estrogen receptor beta (Homo sapiens) (UniProt Q92731); assay: qHTS assay to identify small molecule antagonists of the estrogen receptor beta (ER-beta) signaling pathway (AID 1259378; active = well fitted inhibition curve with a large enough effect in the signal ratio in the repeat runs, not every such curve was filed as active; the % refers to the signal ratio)
# Procedure, shortened: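 ER-beta-UAS-bla HEK293T cells in 2% charcoal-stripped FBS medium treated with compound plus 1nM final 17-beta-estradiol for 16 hr at 37C. Beta-lactamase reporter read by FRET substrate fluorescence after 2 hours at room temperature.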
# [19] = target: Androgen receptor (Homo sapiens) (UniProt P10275); assay: qHTS assay to identify small molecule agonists of the androgen receptor (AR) signaling pathway in the presence of an antagonist (AID 1259381; calls by dose curve; note: nearly all actives have a fitted effect of over 15% in size)
# Procedure, shortened: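 Agonist-mode confirmation screen: human MDA-kb2 cells stably expressing luciferase under an MMTV promoter bearing AR and GR response elements, co-treated with 3.0uM nilutamide (final). Luminescence measured after 16hr compound incubation.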
# [20] = target: Estrogen receptor beta (Homo sapiens) (UniProt Q92731); assay: qHTS assay to identify small molecule agonists of the estrogen receptor beta (ER-beta) signaling pathway (AID 1259377; active = well fitted activation curve with a large enough effect in the signal ratio in the repeat runs, not every such curve was filed as active; the % refers to the signal ratio)
# Procedure, shortened: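 Beta-lactamase reporter readout: fluorescence of LiveBLAzer B/G FRET substrate after 2 h at room temperature, following 16 h compound treatment of ER-beta-UAS-bla HEK293T cells at 37C in 2% charcoal-stripped FBS medium.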
# Chain of Estrogen receptor (Homo sapiens) (P03372 whole entry, looked up): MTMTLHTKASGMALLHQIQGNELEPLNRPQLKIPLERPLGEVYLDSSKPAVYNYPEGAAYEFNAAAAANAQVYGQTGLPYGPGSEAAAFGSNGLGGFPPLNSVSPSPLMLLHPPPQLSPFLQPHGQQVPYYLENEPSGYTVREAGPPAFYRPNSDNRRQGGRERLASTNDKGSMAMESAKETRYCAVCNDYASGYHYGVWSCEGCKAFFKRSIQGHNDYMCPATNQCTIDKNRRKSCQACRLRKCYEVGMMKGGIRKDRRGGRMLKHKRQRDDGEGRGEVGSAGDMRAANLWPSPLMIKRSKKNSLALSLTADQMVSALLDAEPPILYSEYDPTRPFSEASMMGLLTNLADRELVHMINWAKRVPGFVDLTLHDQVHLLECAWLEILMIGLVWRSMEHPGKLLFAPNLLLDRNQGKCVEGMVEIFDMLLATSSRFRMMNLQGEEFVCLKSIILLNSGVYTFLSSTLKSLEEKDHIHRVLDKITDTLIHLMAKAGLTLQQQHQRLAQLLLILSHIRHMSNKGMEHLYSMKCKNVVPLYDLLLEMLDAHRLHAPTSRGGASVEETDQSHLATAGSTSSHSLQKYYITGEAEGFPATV
# Chain of Thyrotropin-releasing hormone receptor (Homo sapiens) (P34981 whole entry, looked up): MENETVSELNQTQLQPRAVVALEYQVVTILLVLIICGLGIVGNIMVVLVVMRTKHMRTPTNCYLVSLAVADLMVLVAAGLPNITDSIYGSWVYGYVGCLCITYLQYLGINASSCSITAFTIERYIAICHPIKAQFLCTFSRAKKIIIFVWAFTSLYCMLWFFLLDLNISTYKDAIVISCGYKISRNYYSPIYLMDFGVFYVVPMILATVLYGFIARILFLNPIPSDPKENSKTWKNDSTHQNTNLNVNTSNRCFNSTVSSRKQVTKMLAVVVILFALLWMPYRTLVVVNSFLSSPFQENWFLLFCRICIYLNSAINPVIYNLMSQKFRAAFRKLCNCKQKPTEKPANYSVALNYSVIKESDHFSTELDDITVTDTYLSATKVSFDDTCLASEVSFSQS
# Chain of Progesterone receptor (Homo sapiens) (P06401 whole entry, looked up): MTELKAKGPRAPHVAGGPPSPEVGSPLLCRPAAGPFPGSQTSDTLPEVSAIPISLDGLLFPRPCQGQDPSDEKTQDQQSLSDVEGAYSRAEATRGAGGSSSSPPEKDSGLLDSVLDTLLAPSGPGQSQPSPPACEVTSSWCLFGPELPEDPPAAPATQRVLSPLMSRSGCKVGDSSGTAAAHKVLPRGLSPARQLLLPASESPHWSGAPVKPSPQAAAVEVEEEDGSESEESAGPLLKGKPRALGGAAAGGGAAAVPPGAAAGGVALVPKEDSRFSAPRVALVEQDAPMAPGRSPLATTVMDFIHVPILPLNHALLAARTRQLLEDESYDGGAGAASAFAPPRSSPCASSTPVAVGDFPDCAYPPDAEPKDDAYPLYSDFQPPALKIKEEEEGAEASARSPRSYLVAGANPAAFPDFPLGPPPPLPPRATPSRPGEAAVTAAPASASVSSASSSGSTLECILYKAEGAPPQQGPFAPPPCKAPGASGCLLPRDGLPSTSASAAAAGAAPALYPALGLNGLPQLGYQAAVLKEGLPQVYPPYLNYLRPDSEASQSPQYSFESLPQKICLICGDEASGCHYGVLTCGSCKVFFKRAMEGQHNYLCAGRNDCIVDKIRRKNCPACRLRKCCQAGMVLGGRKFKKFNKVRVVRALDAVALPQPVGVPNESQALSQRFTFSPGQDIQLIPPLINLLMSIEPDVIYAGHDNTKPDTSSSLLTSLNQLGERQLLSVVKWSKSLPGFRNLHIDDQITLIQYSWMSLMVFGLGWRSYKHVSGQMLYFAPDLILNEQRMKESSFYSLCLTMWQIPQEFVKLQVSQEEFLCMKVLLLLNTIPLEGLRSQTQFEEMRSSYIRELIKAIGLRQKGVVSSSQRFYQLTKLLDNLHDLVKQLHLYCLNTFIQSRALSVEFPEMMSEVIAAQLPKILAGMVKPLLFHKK
# Chain of Estrogen receptor beta (Homo sapiens) (Q92731 whole entry, looked up): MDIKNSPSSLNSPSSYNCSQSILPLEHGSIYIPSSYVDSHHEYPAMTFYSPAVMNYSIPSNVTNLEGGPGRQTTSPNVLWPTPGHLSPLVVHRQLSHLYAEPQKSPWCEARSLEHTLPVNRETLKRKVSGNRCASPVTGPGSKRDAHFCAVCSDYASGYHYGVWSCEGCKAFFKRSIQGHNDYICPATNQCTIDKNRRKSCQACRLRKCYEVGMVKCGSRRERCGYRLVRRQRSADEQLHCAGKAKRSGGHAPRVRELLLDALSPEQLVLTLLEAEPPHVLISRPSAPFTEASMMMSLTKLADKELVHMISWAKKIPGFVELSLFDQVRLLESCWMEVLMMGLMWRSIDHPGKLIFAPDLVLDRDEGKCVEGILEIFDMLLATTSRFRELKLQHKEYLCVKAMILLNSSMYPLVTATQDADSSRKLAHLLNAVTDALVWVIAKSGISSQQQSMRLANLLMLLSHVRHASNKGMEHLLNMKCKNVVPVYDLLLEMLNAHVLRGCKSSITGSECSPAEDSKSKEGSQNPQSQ
# Chain of Thyrotropin receptor (Homo sapiens) (P16473 whole entry, looked up): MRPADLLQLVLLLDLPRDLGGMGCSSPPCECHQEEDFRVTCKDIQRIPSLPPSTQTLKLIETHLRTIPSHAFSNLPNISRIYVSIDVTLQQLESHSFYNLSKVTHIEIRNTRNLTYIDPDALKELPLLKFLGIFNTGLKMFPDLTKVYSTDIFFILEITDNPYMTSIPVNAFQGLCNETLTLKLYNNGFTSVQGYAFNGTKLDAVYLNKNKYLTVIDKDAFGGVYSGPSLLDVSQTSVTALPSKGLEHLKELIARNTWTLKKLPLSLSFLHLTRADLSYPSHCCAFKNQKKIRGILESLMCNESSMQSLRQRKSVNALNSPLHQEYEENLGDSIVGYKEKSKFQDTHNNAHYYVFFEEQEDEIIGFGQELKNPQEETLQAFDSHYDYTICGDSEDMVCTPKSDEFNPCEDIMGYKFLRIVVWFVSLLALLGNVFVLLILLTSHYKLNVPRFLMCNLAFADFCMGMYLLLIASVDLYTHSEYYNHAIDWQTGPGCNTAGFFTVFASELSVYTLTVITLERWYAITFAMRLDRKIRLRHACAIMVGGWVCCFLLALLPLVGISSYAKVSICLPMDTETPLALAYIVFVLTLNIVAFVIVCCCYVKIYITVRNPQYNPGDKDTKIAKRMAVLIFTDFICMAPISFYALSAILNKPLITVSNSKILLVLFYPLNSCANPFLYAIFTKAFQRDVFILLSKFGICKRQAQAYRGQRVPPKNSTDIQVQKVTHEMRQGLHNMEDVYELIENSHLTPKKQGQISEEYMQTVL
# Chain of Androgen receptor (Homo sapiens) (P10275 whole entry, looked up): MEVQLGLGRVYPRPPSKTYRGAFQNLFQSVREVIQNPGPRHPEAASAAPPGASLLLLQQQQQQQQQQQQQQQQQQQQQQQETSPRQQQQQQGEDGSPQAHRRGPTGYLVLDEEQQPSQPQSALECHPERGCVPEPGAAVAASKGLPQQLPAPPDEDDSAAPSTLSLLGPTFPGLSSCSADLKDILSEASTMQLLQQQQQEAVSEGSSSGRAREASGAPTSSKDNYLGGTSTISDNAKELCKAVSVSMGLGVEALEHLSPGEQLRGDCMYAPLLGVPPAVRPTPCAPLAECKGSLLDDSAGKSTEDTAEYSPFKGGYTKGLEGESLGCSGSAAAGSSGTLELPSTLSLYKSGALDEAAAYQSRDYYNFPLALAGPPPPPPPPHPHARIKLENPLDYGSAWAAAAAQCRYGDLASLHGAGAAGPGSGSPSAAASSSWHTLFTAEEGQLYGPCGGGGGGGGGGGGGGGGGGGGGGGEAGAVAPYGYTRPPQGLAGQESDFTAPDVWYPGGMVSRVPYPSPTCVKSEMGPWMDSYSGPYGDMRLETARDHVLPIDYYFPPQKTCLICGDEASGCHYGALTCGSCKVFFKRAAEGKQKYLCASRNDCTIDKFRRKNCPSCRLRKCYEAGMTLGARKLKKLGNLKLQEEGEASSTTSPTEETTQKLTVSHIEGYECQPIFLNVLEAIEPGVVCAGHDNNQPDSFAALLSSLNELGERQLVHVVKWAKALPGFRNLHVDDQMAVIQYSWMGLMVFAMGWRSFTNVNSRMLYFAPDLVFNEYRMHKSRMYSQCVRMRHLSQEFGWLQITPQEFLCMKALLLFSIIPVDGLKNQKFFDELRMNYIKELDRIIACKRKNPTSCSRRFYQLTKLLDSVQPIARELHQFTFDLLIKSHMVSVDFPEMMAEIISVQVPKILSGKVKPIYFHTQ
smiles,measurement,setting,value
CC(=O)c1ccccn1,Potency,[1],inactive
same,Potency,[2],inactive
same,Potency,[3],inactive
same,Potency,[4],inactive
same,Potency,[5],inactive
same,outcome,[6],inactive
same,Potency,[7],inactive
same,Potency,[8],inactive
same,Potency,[9],inactive
same,Potency,[10],inactive
same,Potency,[11],inactive
same,Potency,[12],inactive
same,Potency,[13],inactive
same,Potency,[14],inactive
CCC(C)OC(=O)c1ccc(O)cc1 (configuration not stated),Potency,[1],inactive
same,Potency,[2],inactive
same,Potency,[4],inactive
same,Potency,[5],inactive
same,Potency,[15],19.4 µM (active) and 48.6 µM (active)
same,outcome,[6],inactive
same,Potency,[7],inactive
same,Potency,[8],inactive
same,Potency,[9],inactive
same,Potency,[16],48.9 µM (active) and 54.5 µM (active)
same,Potency,[10],inactive
same,Potency,[11],inactive
same,Potency,[12],inactive
same,Potency,[13],inactive
same,outcome,[17],inactive
same,Potency,[14],inactive
Nc1ccc(Nc2ccccc2)cc1,Potency,[1],inactive
same,Potency,[2],4.8 µM (active) and 1.72 µM (active) and 4.33 µM (active)
same,Potency,[3],inactive
same,Potency,[4],24.3 µM (active)
same,Potency,[5],inactive
same,Potency,[15],inactive
same,Potency,[8],30.6 µM (active) and 19.3 µM (active)
same,Potency,[9],inactive
same,Potency,[10],inactive
same,Potency,[11],inactive
same,Potency,[12],inactive
same,Potency,[13],inactive
same,outcome,[17],inactive
same,Potency,[14],inactive
Oc1ccc(O)cc1,Potency,[1],inactive
same,Potency,[2],4.3 µM (active) and 2.17 µM (active) and 6.68 µM (active)
same,Potency,[18],inactive
same,Potency,[3],inactive
same,Potency,[4],inactive
same,Potency,[5],inactive
same,Potency,[15],inactive
same,outcome,[6],inactive
same,Potency,[7],inactive
same,Potency,[8],inactive
same,Potency,[16],inactive
same,Potency,[11],inactive
same,Potency,[12],inactive
same,Potency,[13],inactive
same,outcome,[17],inactive
same,Potency,[14],inactive
CCC(C)(O)CCCC(C)C (configuration not stated),Potency,[1],inactive
same,Potency,[2],inactive
same,Potency,[3],inactive
same,Potency,[4],inactive
same,Potency,[5],inactive
same,Potency,[15],inactive
same,outcome,[6],inactive
same,Potency,[8],inactive
same,Potency,[9],inactive
same,Potency,[16],inactive
same,Potency,[10],inactive
same,Potency,[11],inactive
same,Potency,[12],inactive
same,Potency,[13],inactive
same,outcome,[17],inactive
O=C1c2cccc(O)c2C(=O)c2c(O)cccc21,Potency,[1],inactive
same,Potency,[2],inactive
same,Potency,[18],inactive
same,Potency,[5],inactive
same,outcome,[6],inactive
same,Potency,[7],inactive
same,Potency,[9],inactive
same,Potency,[16],inactive
same,Potency,[10],inactive
same,Potency,[11],inactive
same,Potency,[12],inactive
same,Potency,[13],inactive
same,outcome,[17],inactive
same,Potency,[14],inactive
CC1=CCC(C(C)(C)O)CC1 (configuration not stated),Potency,[1],inactive
same,Potency,[4],inactive
same,outcome,[19],inactive
same,Potency,[5],inactive
same,Potency,[15],inactive
same,outcome,[6],inactive
same,Potency,[7],inactive
same,Potency,[8],inactive
same,Potency,[9],inactive
same,Potency,[10],inactive
same,Potency,[11],inactive
same,Potency,[12],inactive
same,Potency,[13],inactive
same,Potency,[14],inactive
Cc1cc2nc3c(=O)[nH]c(=O)nc-3n(C[C@H](O)[C@H](O)[C@H](O)CO)c2cc1C,Potency,[1],inactive
same,Potency,[2],inactive
same,Potency,[20],inactive
same,"activity, negative = inhibition",[18],-6.01% [at 19 µM]
same,Potency,[4],inactive
same,Potency,[5],inactive
same,cAMP activity change,[6],-5.16% [at 18.9 µM]
same,Potency,[10],inactive
same,Potency,[11],inactive
same,Potency,[12],inactive
same,Potency,[13],inactive
same,activation,[17],-2.99% [at 15.8 µM]
same,Potency,[14],33.5 µM (active) and 19.8 µM (active)
same,"activity, negative = inhibition",[14],-21.3% [at 10.5 µM]

# From PubChem BioAssay (Tox21)
